Assay [1] can be described thus: antimalarial activity against Dd2 strain (AID 2302;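 active means growth inhibition above 50% at the single 2 µM test dose, taken to imply half-maximal potency below 2 µM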;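 further: 0% = DMSO untreated growth and 100% = chloroquine plus artemisinin killed control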). The settings on record: P. falciparum Dd2 in RBCs, LDH growth readout, 72 h; at 2 µM; stronger effect = higher value.
Assay [2] can be described thus: HepG2 cytotoxicity, primary screen, cytotoxicity control for P. falciparum antimalarial project, cell-based, ATP luminescence (AID 2303;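 active means inhibition above 50%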;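 further: 0% = DMSO wells and 100% = digitonin-killed cells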). The settings on record: HepG2 viability, 24-48 h, at 10 µM, stronger effect = higher value.
Assay [3] concerns the target L-lactate dehydrogenase (Plasmodium falciparum (isolate CDC / Honduras)) (UniProt Q27743). Put plainly: PfLDH activity inhibition – cell lysate, 3D7 strain, counter-screen for P. falciparum growth inhibition project (AID 2304).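 Further: 0% = vehicle and 100% = reference inhibitor.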 The settings on record: P. falciparum 3D7 crude extract, LDH APAD/NBT absorbance; at 2 µM; stronger effect = higher value.
Assay [4] is described as follows: inhibition of 3D7 malaria parasite growth – strain 3D7 (AID 2306).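 Further: 0% = DMSO wells and 100% = chloroquine plus artemisinin control wells.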 The settings on record: P. falciparum 3D7 erythrocytic growth, LDH absorbance, 72 h; at 2 µM; stronger effect = higher value.
In assay [5] the target is Calcium-dependent protein kinase 1 (Plasmodium falciparum (isolate 3D7)) (UniProt P62344). The assay is described as follows: PfCDPK1 kinase inhibitors, biochemical, TCAMS library (AID 1159585; cut-off not given, nearly all actives have IC50 up to about 0.98 µM;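 further: inhibitors leave more ATP so luminescence rises with inhibition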). Particulars: recombinant PfCDPK1, Kinase-Glo ATP depletion luminescence.
Calcium-dependent protein kinase 1 (Plasmodium falciparum (isolate 3D7)), sequence (P62344 whole entry, looked up): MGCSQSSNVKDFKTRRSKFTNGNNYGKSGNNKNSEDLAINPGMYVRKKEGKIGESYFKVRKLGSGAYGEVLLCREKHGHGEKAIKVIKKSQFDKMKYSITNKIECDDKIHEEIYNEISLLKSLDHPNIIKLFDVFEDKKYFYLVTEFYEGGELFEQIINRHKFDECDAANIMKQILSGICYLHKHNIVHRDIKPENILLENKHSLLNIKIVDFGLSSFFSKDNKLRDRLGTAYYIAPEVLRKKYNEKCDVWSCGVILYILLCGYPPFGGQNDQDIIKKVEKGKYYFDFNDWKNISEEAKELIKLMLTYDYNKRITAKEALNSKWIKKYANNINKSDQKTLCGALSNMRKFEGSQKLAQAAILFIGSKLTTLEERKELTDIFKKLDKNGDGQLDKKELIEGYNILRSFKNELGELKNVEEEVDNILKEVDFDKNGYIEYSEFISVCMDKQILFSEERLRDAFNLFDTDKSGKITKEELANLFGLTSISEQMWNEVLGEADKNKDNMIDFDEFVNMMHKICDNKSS
Assay [6] concerns the target Plasmodium falciparum protein kinase 6 (PK6, PF3D7_1337100) (UniProt Q8IDW1). The assay is described as follows: PfPK6 kinase inhibitors, biochemical, TCAMS library (AID 1159586). Particulars: recombinant PfPK6, Kinase-Glo ATP depletion luminescence. Background: In Kinase-Glo more light means more ATP remaining.
For assay [7], the target named is Protein kinase 7 (PK7), Plasmodium falciparum 3D7 (PF3D7_0213400) (UniProt Q7YTF7). Put plainly: inhibition of Plasmodium PK7 catalytic activity – biochemical, TCAMS antimalarial set, Kinase-Glo luminescence (AID 1159587). The settings on record: recombinant PfPK7, Kinase-Glo ATP depletion luminescence.
Protein kinase 7 (PK7), Plasmodium falciparum 3D7 (PF3D7_0213400), sequence (Q7YTF7 1-343): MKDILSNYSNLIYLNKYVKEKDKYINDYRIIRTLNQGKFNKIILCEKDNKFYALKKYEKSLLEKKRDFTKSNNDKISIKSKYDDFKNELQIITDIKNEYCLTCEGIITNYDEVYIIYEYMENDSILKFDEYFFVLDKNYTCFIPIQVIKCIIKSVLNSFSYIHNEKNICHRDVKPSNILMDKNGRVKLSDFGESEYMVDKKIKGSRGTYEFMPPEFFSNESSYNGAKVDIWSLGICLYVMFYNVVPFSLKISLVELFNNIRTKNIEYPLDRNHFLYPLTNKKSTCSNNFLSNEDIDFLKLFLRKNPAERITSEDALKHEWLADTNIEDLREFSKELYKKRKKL
Assay [8] deals with Calcium-dependent protein kinase 4 (Plasmodium falciparum (isolate 3D7)) (UniProt Q8IBS5). Put plainly: PfCDPK4 kinase inhibitors, biochemical, TCAMS library (AID 1159588; cut-off not given, nearly all actives have IC50 up to about 0.91 µM). The settings on record: recombinant PfCDPK4, Kinase-Glo ATP depletion luminescence.
Calcium-dependent protein kinase 4 (Plasmodium falciparum (isolate 3D7)), sequence (Q8IBS5 whole entry, looked up): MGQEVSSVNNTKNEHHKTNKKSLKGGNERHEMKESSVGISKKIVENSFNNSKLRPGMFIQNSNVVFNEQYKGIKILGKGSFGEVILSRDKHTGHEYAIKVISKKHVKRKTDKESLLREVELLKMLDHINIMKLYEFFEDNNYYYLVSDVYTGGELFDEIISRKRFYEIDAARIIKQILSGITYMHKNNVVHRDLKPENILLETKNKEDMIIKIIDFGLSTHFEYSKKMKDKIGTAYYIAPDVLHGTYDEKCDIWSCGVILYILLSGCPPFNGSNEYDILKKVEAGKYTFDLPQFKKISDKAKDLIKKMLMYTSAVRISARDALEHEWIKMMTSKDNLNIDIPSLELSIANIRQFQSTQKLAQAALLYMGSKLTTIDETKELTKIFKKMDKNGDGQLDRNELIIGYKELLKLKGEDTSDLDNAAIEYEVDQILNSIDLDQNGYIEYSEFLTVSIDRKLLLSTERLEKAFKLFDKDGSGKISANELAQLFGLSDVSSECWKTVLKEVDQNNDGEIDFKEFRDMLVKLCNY

A number with no mark means an inactive call. For some of these results: Entries with a potency or affinity are not part of this list. Activity calls are given as the source filed them. Unless noted, how the calls were made is not given here.

Plasmodium falciparum protein kinase 6 (PK6, PF3D7_1337100), sequence (Q8IDW1 1-305): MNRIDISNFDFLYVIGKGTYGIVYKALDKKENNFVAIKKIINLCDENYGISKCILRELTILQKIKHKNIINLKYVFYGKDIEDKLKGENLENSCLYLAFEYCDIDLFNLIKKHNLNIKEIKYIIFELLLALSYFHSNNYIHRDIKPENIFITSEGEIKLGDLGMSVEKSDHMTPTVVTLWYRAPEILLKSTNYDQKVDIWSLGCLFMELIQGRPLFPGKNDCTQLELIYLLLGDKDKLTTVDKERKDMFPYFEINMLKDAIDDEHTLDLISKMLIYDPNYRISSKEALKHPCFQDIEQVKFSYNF
L-lactate dehydrogenase (Plasmodium falciparum (isolate CDC / Honduras)), sequence (Q27743 whole entry, looked up): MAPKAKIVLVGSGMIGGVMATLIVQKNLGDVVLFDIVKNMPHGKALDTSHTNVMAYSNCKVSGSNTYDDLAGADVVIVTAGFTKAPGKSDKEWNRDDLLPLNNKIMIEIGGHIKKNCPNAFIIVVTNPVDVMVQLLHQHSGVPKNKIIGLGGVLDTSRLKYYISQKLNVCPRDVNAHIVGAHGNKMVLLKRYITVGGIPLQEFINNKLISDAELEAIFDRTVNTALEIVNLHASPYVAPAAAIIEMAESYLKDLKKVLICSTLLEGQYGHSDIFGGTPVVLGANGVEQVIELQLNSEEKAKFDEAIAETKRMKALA

Usually inhibition stands for the drop in the measured response relative to a control, in per cent. With `Cc1ccc(Nc2ccnc(Nc3ccc(C)c(F)c3)n2)cc1O`, the growth inhibition was 27% in assay [1] and 100% (active) in assay [4]. Besides, the inhibition was 4% in assay [2] and -4% in assay [3]. Besides, the outcome in assay [5], in assay [6], in assay [7] and in assay [8] was inactive.
Consider `CC[C@H]1CN(CCCn2c3ccccc3c3ccccc32)[C@@H](CC)CN1`, for which the growth inhibition in assay [1] was -3%; in assay [4], 89% (active). Moreover, the inhibition was 69% (active) in assay [2] and -6% in assay [3]. Further, the outcome in assay [5], in assay [6], in assay [7] and in assay [8] was inactive.
`CCn1c(SCc2ccccc2)nc2c1c(=O)[nH]c(=O)n2C`: the growth inhibition was 30% in assay [1] and 96% (active) in assay [4]. Further, the figures for the inhibition in assay [2] and in assay [3] were 1% and -1%, respectively. For the same molecule, the outcome in assay [5], in assay [6], in assay [7] and in assay [8] was inactive.
On to `CC(CN1CCN(C)CC1)C(=O)Nc1ccc(-c2ccc(-c3nc4ccccc4[nH]3)cc2)cc1` (stereo not given), for which the results for the growth inhibition in assay [1] and in assay [4] were 87% (active) and 92% (active), respectively. Further, the inhibition is 13% in assay [2] and 4% in assay [3]. Also, the result in assay [5], in assay [6], in assay [7] and in assay [8] was inactive.
Take `c1ccc(Oc2ccc(Nc3ccnc4cc(-c5cccc(CN6CCOCC6)c5)ccc34)cc2)cc1`: the results for the growth inhibition in assay [1] and in assay [4] were 100% (active) and 101% (active), respectively. The inhibition in assay [2] is 14%; in assay [3] it was -1%. Moreover, the outcome in assay [5], in assay [6], in assay [7] and in assay [8] was inactive.
In the case of `Cc1[nH]cnc1CSCCNC(N)=NCCCCCCCCN=C(N)NCCSCc1nc[nH]c1C`, the growth inhibition was 95% (active) in assay [1] and 96% (active) in assay [4]. Also, the inhibition in assay [2] is 24%; in assay [3], -10%. For the same molecule, the result in assay [5], in assay [6], in assay [7] and in assay [8] was inactive.
In the case of `CCOc1ncccc1CN1CCC(N2CCc3cc(NC(=O)c4cc(C)on4)ccc32)C1` (stereo not given), the growth inhibition is 96% (active) in assay [1] and 89% (active) in assay [4]. Besides, the inhibition in assay [2] is -3%; in assay [3], -1%. For the same molecule, the outcome in assay [5], in assay [6], in assay [7] and in assay [8] was inactive.
`COc1cc(C(=O)Nc2cccc(-c3cn4ccc(C)cc4n3)c2)cc(OC)c1OC`: the growth inhibition in assay [1] was 83% (active); in assay [4], 97% (active). The inhibition in assay [2] is -1%; in assay [3], 1%. Besides, the outcome in assay [5], in assay [6], in assay [7] and in assay [8] was inactive.
For the molecule `COc1ccc2nccc([C@H](O)CN3CCC(NCc4cc(C)c5c(c4)OCCO5)CC3)c2n1`, the results for the growth inhibition in assay [1] and in assay [4] were 35% and 96% (active), respectively. Moreover, the inhibition in assay [2] was 12%; in assay [3], 3%. Further, the result in assay [5], in assay [6], in assay [7] and in assay [8] was inactive.
Turning to `NCc1ccc(CNCc2cccc(-c3ccc(-c4nc5ccccc5[nH]4)cc3)c2)cc1`, the results for the growth inhibition in assay [1] and in assay [4] were 58% (active) and 100% (active), respectively. Also, the inhibition was 10% in assay [2] and -8% in assay [3]. Besides, the result in assay [5], in assay [6], in assay [7] and in assay [8] was inactive.
Turning to `CN(C)CCOc1ccc2c(c1)CN(C)CC2c1ccccc1` (stereo not given), the results for the growth inhibition in assay [1] and in assay [4] were -1% and 91% (active), respectively. Moreover, the figures for the inhibition in assay [2] and in assay [3] were 15% and -2%, respectively. Besides, the result in assay [5], in assay [6], in assay [7] and in assay [8] was inactive.
For `O=C(NCCN1CCC(NC(=O)c2ccc(-c3ccccn3)s2)CC1)c1cccc(C(F)(F)F)c1`, the growth inhibition was 24% in assay [1] and 97% (active) in assay [4]. Further, the inhibition was 4% in assay [2] and -4% in assay [3]. In addition, the outcome in assay [5], in assay [6], in assay [7] and in assay [8] was inactive.
As for `N#Cc1ccc(N(CCOc2ccc(Cl)c(F)c2)Cc2ccccc2C(F)(F)F)cc1C(F)(F)F`, the figures for the growth inhibition in assay [1] and in assay [4] were 43% and 101% (active), respectively. The inhibition in assay [2] was 17%; in assay [3], -2%. Moreover, the result in assay [5], in assay [6], in assay [7] and in assay [8] was inactive.
On to `O=C(Nc1ccc(C(=O)N2CCN(CCN3CCN(c4cccc(C(F)(F)F)c4)CC3)CC2)cc1)c1ccc(C(F)(F)F)cc1`, for which the growth inhibition in assay [1] was 28%; in assay [4], 95% (active). In addition, the inhibition in assay [2] was 39%; in assay [3], 0%. Besides, the result in assay [5], in assay [6], in assay [7] and in assay [8] was inactive.
Take `CN(C)Cc1ccc(-c2cc3ncnc(Nc4ccc(OCc5cccc(F)c5)c(Cl)c4)c3s2)[nH]1`: the growth inhibition in assay [1] was 87% (active); in assay [4] it was 99% (active). Besides, the inhibition was 53% (active) in assay [2] and 6% in assay [3]. The result in assay [5], in assay [6], in assay [7] and in assay [8] was inactive.
With `O=C(NC1CCC(N2CCC(O)(c3ccc(F)cc3)CC2)CC1)c1cc2ccccc2[nH]1` (stereo not given), the growth inhibition in assay [1] was 8%; in assay [4], 94% (active). Moreover, the inhibition in assay [2] was 9%; in assay [3] it was -4%. Besides, the outcome in assay [5], in assay [6], in assay [7] and in assay [8] was inactive.
Consider `COc1cc2c(cc1OC)CC(NCCCCCCNCCc1ccc(Cl)cc1)CC2` (stereo not given), for which the growth inhibition was -1% in assay [1] and 98% (active) in assay [4]. Moreover, the values for the inhibition in assay [2] and in assay [3] were 50% (active) and 1%, respectively. Also, the result in assay [5], in assay [6], in assay [7] and in assay [8] was inactive.
On to `Cc1ccc(Nc2nc(NN=Cc3cccc([N+](=O)[O-])c3)nc(Nc3ccccc3)n2)c(C)c1`, for which the growth inhibition in assay [1] is 97% (active); in assay [4], 91% (active). Further, the inhibition in assay [2] was 9%; in assay [3], 4%. In addition, the result in assay [5], in assay [6], in assay [7] and in assay [8] was inactive.
Regarding `COc1ccc(NC(=O)/C=C/c2ccccc2Cl)cc1OCCN1CCC(N2CCCCC2)CC1`, the growth inhibition was 49% in assay [1] and 101% (active) in assay [4]. Moreover, the inhibition in assay [2] was 3%; in assay [3], 1%. In addition, the outcome in assay [5], in assay [6], in assay [7] and in assay [8] was inactive.
As to `Cc1ccccc1N1CCN(c2ccc(C(=O)NC3CC3)cn2)CC1`, the growth inhibition in assay [1] and in assay [4] was 96% (active) throughout. The inhibition was 14% in assay [2] and 0% in assay [3]. For the same molecule, the outcome in assay [5], in assay [6], in assay [7] and in assay [8] was inactive.

Source of the values: PubChem BioAssay.
